# Article PMC5540273 (PLoS ONE, 2017)
# Read-outs that look alike come from different tables or passages of the source.
# What was measured:
# [1] = test system: MAPKAPK5; details: concentration: 1 μM, replicates: in singlicate; n = 1
# [2] = test system: MARK1; details: concentration: 1 μM, replicates: in singlicate; n = 1
# [3] = test system: MARK2; details: n = 1
# [4] = test system: MARK3; details: n = 1
# [5] = test system: MARK4; details: n = 1
# [6] = test system: MAST1; details: concentration: 1 μM, replicates: in singlicate; n = 1
# [7] = test system: T1, MEK1; details: concentration: 1 μM, replicates: in singlicate; n = 1
# T1 construct: gene MAP2K1
# [8] = test system: T2, MEK2; details: concentration: 1 μM, replicates: in singlicate; n = 1
# T2 construct: gene MAP2K2
# [9] = test system: T3, MEK3; details: concentration: 1 μM, replicates: in singlicate; n = 1
# T3 construct: gene MAP2K3
# [10] = test system: T4, MEK4; details: concentration: 1 μM, replicates: in singlicate; n = 1
# T4 construct: gene MAP2K4
# [11] = test system: T5, MEK5; details: concentration: 1 μM, replicates: in singlicate; n = 1
# T5 construct: gene MAP2K5
# [12] = test system: T6, MEK6; details: concentration: 1 μM, replicates: in singlicate; n = 1
# T6 construct: gene MAP2K6
# [13] = test system: MELK; details: concentration: 1 μM, replicates: in singlicate; n = 1
# [14] = test system: MERTK; details: concentration: 1 μM, replicates: in singlicate; n = 1
# [15] = test system: MET; details: concentration: 1 μM, replicates: in singlicate; n = 1
# [16] = test system: T7, MINK; details: concentration: 1 μM, replicates: in singlicate; n = 1
# T7 construct: gene MINK1
# [17] = test system: MKK7; details: concentration: 1 μM, replicates: in singlicate; n = 1
# [18] = test system: MKNK1; details: concentration: 1 μM, replicates: in singlicate; n = 1
# [19] = test system: MKNK2; details: concentration: 1 μM, replicates: in singlicate; n = 1
# [20] = test system: T8, MLCK; details: concentration: 1 μM, replicates: in singlicate; n = 1
# T8 construct: gene MYLK3
# [21] = concentration: 1 μM, replicates: in singlicate
# 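Also: KINOMEscan kinase panel screen.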
smiles,measurement,setting,value
O=C(Nc1cccc(-c2nn3ccccc3c2-c2ccnc(Nc3cccc(C(F)(F)F)c3)n2)c1)c1c(F)cccc1F [GSK292658],%Inh,[1],0%
same,%Inh,[2],0%
same,%Inh,[3]; [21],0%
same,%Inh,[4]; [21],3%
same,%Inh,[5]; [21],0%
same,%Inh,[6],0%
same,%Inh,[7],3%
same,%Inh,[8],0%
same,%Inh,[9],0%
same,%Inh,[10],17%
same,%Inh,[11],80%
same,%Inh,[12],0%
same,%Inh,[13],0%
same,%Inh,[14],37%
same,%Inh,[15],0%
same,%Inh,[16],2%
same,%Inh,[17],0%
same,%Inh,[18],0%
same,%Inh,[19],1%
same,%Inh,[20],0%
COC(=O)Nc1nc2cc(Oc3ccc(NC(=O)Nc4cc(C(F)(F)F)ccc4F)cn3)ccc2[nH]1.Cl.Cl [GW681170],%Inh,[1],0%
same,%Inh,[2],0%
same,%Inh,[3]; [21],0%
same,%Inh,[4]; [21],14%
same,%Inh,[5]; [21],0%
same,%Inh,[6],24%
same,%Inh,[7],0%
same,%Inh,[8],2%
same,%Inh,[9],7%
same,%Inh,[10],0%
same,%Inh,[11],51%
same,%Inh,[12],0%
same,%Inh,[13],6%
same,%Inh,[14],95.7%
same,%Inh,[15],73%
same,%Inh,[16],18%
same,%Inh,[17],0%
same,%Inh,[18],36%
same,%Inh,[19],88%
same,%Inh,[20],0%
O=C(Nc1n[nH]c2cc(-c3ccoc3)ccc12)C1CC1 [SB-738481],%Inh,[1],10%
same,%Inh,[2],11%
same,%Inh,[3]; [21],15%
same,%Inh,[4]; [21],0%
same,%Inh,[5]; [21],0%
same,%Inh,[6],37%
same,%Inh,[7],2%
same,%Inh,[8],18%
same,%Inh,[9],23%
same,%Inh,[10],3%
same,%Inh,[11],45%
same,%Inh,[12],0%
same,%Inh,[13],0%
same,%Inh,[14],0%
same,%Inh,[15],0%
same,%Inh,[16],44%
same,%Inh,[17],0%
same,%Inh,[18],0%
same,%Inh,[19],15%
same,%Inh,[20],34%
NCCCC(NC(=O)c1cc(Br)c(-c2ccnc3[nH]ccc23)s1)c1ccccc1.O=C(O)C(F)(F)F.O=C(O)C(F)(F)F (stereo not drawn) [GSK1287544],%Inh,[1],0%
same,%Inh,[2],0%
same,%Inh,[3]; [21],2%
same,%Inh,[4]; [21],20%
same,%Inh,[5]; [21],4%
same,%Inh,[6],0%
same,%Inh,[7],0%
same,%Inh,[8],0%
same,%Inh,[9],71%
same,%Inh,[10],50%
same,%Inh,[11],7%
same,%Inh,[12],0%
same,%Inh,[13],54%
same,%Inh,[14],55%
same,%Inh,[15],6%
same,%Inh,[16],27%
same,%Inh,[17],16%
same,%Inh,[18],0%
same,%Inh,[19],83%
same,%Inh,[20],47%
COc1cc(Nc2nccc(-c3c(-c4cccc(NC(=O)c5c(F)cccc5F)c4)nn4ccccc34)n2)cc(OC)c1OC [GSK323521],%Inh,[1],3%
same,%Inh,[2],6%
same,%Inh,[3]; [21],0%
same,%Inh,[4]; [21],51%
same,%Inh,[5]; [21],17%
same,%Inh,[6],0%
same,%Inh,[7],4%
same,%Inh,[8],0%
same,%Inh,[9],0%
same,%Inh,[10],41%
same,%Inh,[11],79%
same,%Inh,[12],3%
same,%Inh,[13],3%
same,%Inh,[14],59%
same,%Inh,[15],58%
same,%Inh,[16],8%
same,%Inh,[17],32%
same,%Inh,[18],7%
same,%Inh,[19],22%
same,%Inh,[20],9%
CCn1c(-c2nonc2N)nc2c(C#CC(C)(C)O)ncc(OCCCCN)c21.O=C(O)C(F)(F)F.O=C(O)C(F)(F)F [GSK507274],%Inh,[1],0%
same,%Inh,[2],0%
same,%Inh,[3]; 1 µM,68%
same,%Inh,[4]; 1 µM,71%
same,%Inh,[5]; 1 µM,0%
same,%Inh,[6],56%
same,%Inh,[7],0%
same,%Inh,[8],34%
same,%Inh,[9],0%
same,%Inh,[10],1%
same,%Inh,[11],0%
same,%Inh,[12],0%
same,%Inh,[13],1%
same,%Inh,[14],30%
same,%Inh,[15],0%
same,%Inh,[16],0%
same,%Inh,[17],0%
same,%Inh,[18],0%
same,%Inh,[19],11%
same,%Inh,[20],13%
Cc1cccc(NC(=O)Nc2ccc(Oc3ncnc4ccn(C)c34)cc2)c1,%Inh,[1],0%
same,%Inh,[2],0%
same,%Inh,[3]; [21],0%
same,%Inh,[4]; [21],6%
same,%Inh,[5]; [21],0%
same,%Inh,[6],0%
same,%Inh,[7],0%
same,%Inh,[8],29%
same,%Inh,[9],5%
same,%Inh,[10],0%
same,%Inh,[11],25%
same,%Inh,[12],0%
same,%Inh,[13],0%
same,%Inh,[14],9%
same,%Inh,[15],19%
same,%Inh,[16],3%
same,%Inh,[17],0%
same,%Inh,[18],3%
same,%Inh,[19],88%
same,%Inh,[20],0%
Nc1ncnc2c1nc(-c1ccccc1)n2-c1ccccc1 [SKF-97293],%Inh,[1],0%
same,%Inh,[2],27%
same,%Inh,[3]; [21],0%
same,%Inh,[4]; [21],39%
same,%Inh,[5]; [21],33%
same,%Inh,[6],47%
same,%Inh,[7],15%
same,%Inh,[8],14%
same,%Inh,[9],50%
same,%Inh,[10],35%
same,%Inh,[11],32%
same,%Inh,[12],27%
same,%Inh,[13],0%
same,%Inh,[14],0%
same,%Inh,[15],10%
same,%Inh,[16],16%
same,%Inh,[17],38%
same,%Inh,[18],0%
same,%Inh,[19],18%
same,%Inh,[20],23%
CNC(=O)c1ccccc1Nc1nc(Nc2ccc(N3CCOCC3)cc2)ncc1Cl.Cl [GSK1576028],%Inh,[1],0%
same,%Inh,[2],95.2%
same,%Inh,[3]; [21],92.6%
same,%Inh,[4]; [21],95.5%
same,%Inh,[5]; [21],96.8%
same,%Inh,[6],0%
same,%Inh,[7],88%
same,%Inh,[8],87%
same,%Inh,[9],87%
same,%Inh,[10],74%
same,%Inh,[11],97.6%
same,%Inh,[12],79%
same,%Inh,[13],99.8%
same,%Inh,[14],100%
same,%Inh,[15],95%
same,%Inh,[16],72%
same,%Inh,[17],0%
same,%Inh,[18],14%
same,%Inh,[19],82%
same,%Inh,[20],96.1%
